# Reference: PubChem BioAssay (Tox21)
# Records with an inconclusive call do not appear. Values without a mark were called inactive. The source made the active and inactive calls. Unless noted, the call rests on the fitted dose curve; in most records, active means well fitted cell-killing curve with a large enough effect in the repeat runs; inconclusive means weak or mixed curves, or effect the other way; inactive means flat fitted curve, though single readings scatter.
# Test system: estrogen-related receptor alpha (ERRalpha) with PGC-1alpha coactivator, human
# Assay: qHTS assay to identify small molecule antagonists of the estrogen related receptor signaling pathway with the pleiotropic PPARgamma coactivator (PGC) (AID 1224821; calls by dose curve; further: nearly all actives have a fitted effect of over 50% in size;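 on activity change, negative = inhibition: lower luminescence signal means antagonism of PGC/ERR signalling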)
# Conditions: ERR/PGC reporter cell line, luciferase, antagonist mode; series mostly up to 46.1 µM; activity change, negative = inhibition: at the top concentration
# Method in brief: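 Quantitative HTS for antagonism: PGC/ERR cells received compounds after 6 h attachment and were incubated 18 h at 37 C, with luminescence (One-Glo) as the endpoint.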
# On the % scale 0 is the no-effect control and ±100 the full control effect; potency means the concentration at half of the fitted maximal effect.
Structure (SMILES),"activity change, negative = inhibition [%]",Potency
Oc1ccc2c3c1O[C@H]1c4[nH]c5c(c4C[C@@]4(O)[C@@H](C2)N(CC2CC2)CC[C@]314)C[C@@]1(O)[C@H]2Cc3ccc(O)c4c3[C@@]1(CCN2CC1CC1)[C@H]5O4,0.221,–
Cc1sc2ccccc2c1CC1=NCCN1,0.0589,–
CNCCc1c[nH]c2ccc(O)cc12,7.03,–
CCOC(=O)c1ncn2c1[C@@H]1CCCN1C(=O)c1cc(OC)ccc1-2,-4.32,–
Nc1ncnc2c1ncn2[C@@H]1O[C@H](COP(=O)(O)CP(=O)(O)OP(=O)(O)O)C(O)[C@H]1O (stereo partly drawn),11,–
C[N+]1(C)CCC(OC(=O)C(c2ccccc2)c2ccccc2)CC1,-13.6,–
CC(C)CC(NP(=O)(O)O[C@@H]1O[C@@H](C)[C@H](O)[C@@H](O)[C@H]1O)C(=O)NC(Cc1c[nH]c2ccccc12)C(=O)O (stereo partly drawn),7.17,–
CN1C2CCC1CC(OC(c1ccccc1)c1ccccc1N)C2 (stereo not drawn),-19.9,–
CCN1C[C@@]2(COC)C3[C@@H](OC)C4[C@H]1C3([C@@H]1C[C@@]3(O)[C@H](OC(=O)c5ccccc5)[C@@H]1[C@]4(OC(C)=O)[C@@H](O)[C@@H]3OC)[C@H](OC)C[C@H]2O,10.5,–
CC(C)(C)OC(=O)NC1[C@H]2CNC[C@@H]12 (stereo partly drawn),–,15.5 µM (active)
S=C(NC1CCCCC1)N1CCC(c2cnc[nH]2)CC1,20.7,–
N[C@@]1(C(=O)O)CC[C@@H](C(=O)O)C1,-7.35,–
C[N+]1(C)CCN(c2ccccc2)CC1,-2.72,–
C=CCN1CCC23c4c5ccc(O)c4O[C@H]2C(=O)CC[C@@]3(O)C1C5 (stereo partly drawn),-0.092,–
OCc1cnc[nH]1,2.36,–
C#CCOC(=O)C1=CCCN(C)C1,85.4,–
CCCN1CCc2cc(O)cc3c2[C@H]1Cc1ccc(O)c(O)c1-3,5.56,–
CS(=N)(=O)CC[C@H](N)C(=O)O (stereo partly drawn),0.0257,–
NC1CCc2cc(O)c(O)cc2C1 (stereo not drawn),-9.22,–
O=C(N[C@H]1CN2CCC1CC2)c1ccc(Cl)cc1,-17.9,–

# Test system: not listed separately
# Assay: qHTS assay to identify small molecule antagonists of the estrogen related receptor signaling pathway with the pleiotropic PPARgamma coactivator (PGC) cell viability counter screen (AID 1224822;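 further: viability read after 17.5 h compound exposure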)
# Conditions: ERR/PGC reporter cell line viability counter screen; series mostly up to 46.1 µM; viability change, negative = cytotoxic: at the top concentration
# Method in brief: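 qHTS format, DMSO compound stocks pin-transferred onto PGC/ERR cells 6 h after plating; 17.5 h exposure at 37 C, then CellTiter-Fluor fluorescence.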
Structure (SMILES),"viability change, negative = cytotoxic [%]",Potency
CCCN(CCC)CCc1ccc(O)c(O)c1,0.335,–
CN(N=O)c1ccc(O)c(O)c1,-2.29,–
Clc1cc(I)cc(Cl)c1NC1=NCCN1,6.73,–
O=C(O)[C@@H]1CCN1,3,–
C[N+]1(C)CCc2cc3c(cc2[C@H]1[C@@H]1OC(=O)c2c1ccc1c2OCO1)OCO3,12,–
CC(C)Oc1cccnc1N(C)C1CCN(Cc2ccccc2)CC1,-5.19,–
COc1ccc2c(c1O)-c1cccc3c1[C@@H](C2)N(C)CC3,-15.2,–
CC(C)(O)[C@@H]1[C@H]2OC(=O)[C@@H]1[C@]1(O)C[C@H]3O[C@]34C(=O)O[C@H]2[C@]14C (tested in a mixture with another compound),-3.51,–
NCCc1ccc(S(=O)(=O)F)cc1,3.44,–
C[N+](C)(C)CC#CCN1CCCC1=O,-1.5,–
COc1cc(C(O)CN)ccc1O (stereo not drawn),4.43,–
NCCc1c[nH]c2ccc(O)cc12,12.8,–
C[C@H](Cc1ccc2c(c1)OC(C(=O)O)(C(=O)O)O2)NC[C@H](O)c1cccc(Cl)c1,4.42,–
CCCN1CCC[C@@H](c2cccc(O)c2)C1,-3.75,–
NCCc1c[nH]c2ccccc12,11,–
COc1ccc(CNC(=O)/C=C/c2ccc3[nH]cc(CCN(C)C)c3c2)cc1,-12.9,–
COc1ccc2[nH]c3c(c2c1)CCNC3,-5.48,–
COc1ccc2c(c[n+](C)c3c4cc5c(cc4ccc23)OCO5)c1OC,–,5.11 µM (active)
C[C@H]1C2Cc3ccc(O)cc3[C@@]1(C)CCN2CC1CC1,12.4,–

Structure (SMILES),"viability change, negative = cytotoxic [%]",Potency
NC(=NCCC[C@H](N)C(=O)O)N[N+](=O)[O-],-7.98,–
Oc1ccc2c3c1O[C@H]1c4[nH]c5c(c4C[C@@]4(O)[C@@H](C2)N(CC2CC2)CC[C@]314)C[C@@]1(O)[C@H]2Cc3ccc(O)c4c3[C@@]1(CCN2CC1CC1)[C@H]5O4,7.08,–
Cc1sc2ccccc2c1CC1=NCCN1,1.88,–
CNCCc1c[nH]c2ccc(O)cc12,11.2,–
CCOC(=O)c1ncn2c1[C@@H]1CCCN1C(=O)c1cc(OC)ccc1-2,-8.9,–
Nc1ncnc2c1ncn2[C@@H]1O[C@H](COP(=O)(O)CP(=O)(O)OP(=O)(O)O)C(O)[C@H]1O (stereo partly drawn),-3.61,–
C[N+]1(C)CCC(OC(=O)C(c2ccccc2)c2ccccc2)CC1,4.12,–
CC(C)CC(NP(=O)(O)O[C@@H]1O[C@@H](C)[C@H](O)[C@@H](O)[C@H]1O)C(=O)NC(Cc1c[nH]c2ccccc12)C(=O)O (stereo partly drawn),14.3,–
CN1C2CCC1CC(OC(c1ccccc1)c1ccccc1N)C2 (stereo not drawn),-12.4,–
CCN1C[C@@]2(COC)C3[C@@H](OC)C4[C@H]1C3([C@@H]1C[C@@]3(O)[C@H](OC(=O)c5ccccc5)[C@@H]1[C@]4(OC(C)=O)[C@@H](O)[C@@H]3OC)[C@H](OC)C[C@H]2O,11.5,–
CC(C)(C)OC(=O)NC1[C@H]2CNC[C@@H]12 (stereo partly drawn),–,20.3 µM (active)
S=C(NC1CCCCC1)N1CCC(c2cnc[nH]2)CC1,-5.53,–
N[C@@]1(C(=O)O)CC[C@@H](C(=O)O)C1,6.93,–
C[N+]1(C)CCN(c2ccccc2)CC1,11.3,–
C=CCN1CCC23c4c5ccc(O)c4O[C@H]2C(=O)CC[C@@]3(O)C1C5 (stereo partly drawn),4.05,–
OCc1cnc[nH]1,3.46,–
C#CCOC(=O)C1=CCCN(C)C1,-3.4,–
CS(=N)(=O)CC[C@H](N)C(=O)O (stereo partly drawn),11.4,–
O=C(N[C@H]1CN2CCC1CC2)c1ccc(Cl)cc1,-2,–
